# High-throughput results as filed in PubChem.
# TRPV1 agonist: human TRPV1 agonism; activation, % at 8.33 µM; Q8NER1; TRPV1-expressing cells, Fluo-8 calcium influx, agonist mode; hit rate 0.19% among 320,000; in the data active = activation above about 80%; inconclusive = between about 30% and that limit; note: 0% is about no effect
#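 TRPV1-expressing cells were cultured overnight at 35.5C and loaded with Fluo-8 calcium dye for 40 to 90 min at room temperature. After a 10 s baseline, compound was added and calcium influx was read kinetically for 3 min (ex 480/em 520 nm).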
# D1 agonist: human D1 receptor agonism; activation, % at 2 µM; HEK293 T-REx D1 cells, calcium flux, agonist mode; hit rate 1% among 360,000; P21728; in the data active = activation above about 30%; note: 0% is about no effect
# Target sequence (P21728 whole entry, looked up): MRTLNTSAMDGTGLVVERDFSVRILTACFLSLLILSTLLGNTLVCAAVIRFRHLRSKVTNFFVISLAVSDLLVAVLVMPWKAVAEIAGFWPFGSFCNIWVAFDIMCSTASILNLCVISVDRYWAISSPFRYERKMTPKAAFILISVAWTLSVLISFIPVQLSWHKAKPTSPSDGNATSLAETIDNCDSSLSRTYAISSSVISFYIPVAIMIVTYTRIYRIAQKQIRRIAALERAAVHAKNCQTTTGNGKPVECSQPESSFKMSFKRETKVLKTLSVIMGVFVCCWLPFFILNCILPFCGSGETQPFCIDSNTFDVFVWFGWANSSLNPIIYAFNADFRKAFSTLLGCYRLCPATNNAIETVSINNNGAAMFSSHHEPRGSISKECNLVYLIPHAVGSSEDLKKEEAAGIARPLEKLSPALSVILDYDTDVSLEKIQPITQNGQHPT
#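 Agonism was scored from calcium flux recorded over 180 s (1 read/s) after pintool compound addition, following a 10-cycle baseline. Cells were inducible force-coupled HEK293 TREx D1, plated overnight at 30 C and loaded with no-wash calcium dye.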
# TRPV1 PAM: potentiators of human vanilloid receptor 1 (TRPV1); potentiation, % at 8.33 µM; AID 540277; hit rate 0.02% among 320,000; TRPV1-expressing cells, Fluo-8 calcium influx, capsaicin EC20 potentiation; in the data active = potentiation above about 80%; inconclusive = between about 30% and that limit; note: 0% is about no effect
#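 Cells expressing TRPV1 were dye-loaded with Fluo-8 and read kinetically: 10 s baseline, 3 min after compound (agonist portion), then 2 min after EC20 capsaicin (allosteric enhancer portion). Calcium-bound dye fluorescence at 480/520 nm.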
# D1 antagonist: antagonists of human D1 dopamine receptor; P21728; HEK293 TREx D1 cells, calcium flux, dopamine EC80; stronger effect = lower value; activity change, negative = inhibition, % at 10 µM; hit rate 3.2% among 360,000; in the data active = activity change below about -30%; note: % is set by controls: 0 for no effect and ±100 for the full control effect
#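 Using tetracycline-induced force-coupled D1 Hek293 cells and a calcium dye, signals were followed for 180 s after compound, then for 180 s after EC80 dopamine, to detect inhibitors.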
# D1 potentiator: enhances dopamine response at the human D1 receptor. P21728. HEK293 TREx D1 cells, calcium flux, dopamine EC20 potentiation. potentiation, % at 10 µM. hit rate 0.036% among 360,000; in the data active = potentiation above about 30%; note: 0% is about no effect
# * marks the source's active call; other numbers are inactive results; u = inconclusive; x = no result given; ! = not active in a repeat. Compounds with a hit are over-represented: about 4.2% of the library has one in this group of screens.
SMILES,TRPV1 agonist,D1 agonist,TRPV1 PAM,D1 antagonist,D1 potentiator
O=C(c1cccs1)N1CCC(c2ccccc2)C1 (stereo not given),-17.9,0.4,11.0,-85.1*,-1.0
Nc1ccc2nc(-c3ccccc3)c(-c3ccccc3)nc2c1,10.0,60.7*,14.7,0.2,9.0
COCCCNC(=O)c1ccc(-c2nc(CS(=O)(=O)c3ccc(C)cc3)c(C)o2)cc1,x,-1.2,x,-9.9,-2.1
CCN1CCN(C(c2cccs2)C(C)NC(=O)c2cccnc2)CC1 (stereo not given),-4.1,2.0,3.0,0.6,-5.4
CCN(CCNCC(O)COc1ccccc1C(C)C)c1cccc(C)c1 (stereo not given),-0.5,56.0*,-4.7,-27.4,14.1
Cc1ccccc1N1C(=O)c2cccc3c(N(C)CCO)ccc(c23)C1=O,28.9,85.6*,-5.5,-7.1,-8.0
CCCn1cc(S(=O)(=O)c2ccccc2)c(=O)c2cc(F)c(N3CCCCCC3)cc21,x,2.7,x,8.9,0.9
c1ccc(CCNc2ccnc3cc4ccccc4cc23)cc1,-1.5,34.0*,7.4,-82.5*,-16.9
COCCNC(=O)Cn1cnc2c(cnn2-c2ccc(OC)cc2)c1=O,1.2,2.0,8.8,-0.1,-3.5
Cn1c(Oc2ccc(F)cc2)c(C=O)c2ccccc21,0.4,2.2,11.7,7.3,-2.2
Cc1cn2c(=O)cc(COC(=O)COc3ccccc3C)nc2s1,x,13.4,x,-30.2*,-8.9
CC(C)c1ccc(S(=O)(=O)c2nnn3c2nc(N2CCOCC2)c2sccc23)cc1,x,5.4,x,0.1,-3.4
CCCCCCN1C=CC=C/C1=C/C=C(C#N)C#N,27.8,132.5*,2.7,5.5,2.6
CC(C)(C)c1cc(C(=O)Nc2ccc(F)cc2)n(Cc2ccc(F)cc2)n1,87.9*,15.3,-23.1,-17.2,-14.4
CCOC(=O)CC(NS(=O)(=O)c1cc(-c2cc(C)no2)ccc1C)c1ccc(C)cc1 (stereo not given),x,7.1,x,-3.3,-1.9
COc1cc(CN(C(=O)c2ccc(C)cc2)C2CCS(=O)(=O)C2)cc(OC)c1OC (stereo not given),x,0.3,x,-30.5*,-1.6
COc1ccc(NC(=O)Nc2ccccc2OC)cc1,9.1,0.0,1.1,x,-2.3
Cc1ccc(NC(=O)CSc2c3c(nc4ccccc24)CCCC3)cc1F,x,-0.4,x,6.1,0.3
O=C(CCc1nc(-c2ccccc2F)no1)Nc1cccc(C(F)(F)F)c1,x,31.5*,x,-29.4,-2.6
NC(=O)C1CCN(C(=O)CCSCc2ccccc2)CC1,u,7.2,-15.6,0.8,2.9
CC(=O)Nc1ccc(S(=O)(=O)Oc2ccc(/C=N/NC(=O)c3ccc(Cl)cc3)cc2)cc1,-3.1,7.8,-9.8,-23.0,-10.2
Cc1ccc(NC(=O)CSc2nnc(COc3ccc(Cl)cc3)o2)cc1,x,0.1,x,8.0,2.4
COc1cccc2cc(-c3cn4c(n3)sc3cc(F)ccc34)c(=O)oc12,x,0.5,x,10.8,-0.3
O=C(CCc1ccccc1)NC(NC(=S)Nc1ccc(Cl)cc1)C(Cl)(Cl)Cl (stereo not given),0.0,8.8,3.0,-35.6*,-5.9
CCN(c1cccc(C)c1)c1ncnc2c1cnn2-c1cccc(Cl)c1,x,-2.6,x,-12.2,-0.3
SMILES,TRPV1 agonist,D1 agonist,TRPV1 PAM,D1 antagonist,D1 potentiator
CCc1ccc(NC(=O)C(CC)c2ccccc2)cc1 (stereo not given),u,41.4*,-13.5,3.0,13.8
O=C(Nc1cccc(-n2cnnn2)c1)c1ccco1,2.5,3.3,-3.3,-57.0*,-3.6
Cc1ccc(Cl)c(OCCN2CCCC(C)C2)c1 (stereo not given),-3.3,5.7,4.8,-71.1*,-4.3
Cc1ccc2c(c1)N(C(=O)Nc1cccc3c1CCCC3)CCO2,x,0.8,x,-8.7,1.3
COc1ccc(/C(O)=C/c2nc3ccccc3n(-c3ccccc3)c2=O)cc1,0.6,38.6*,2.2,-6.8,-2.2
CNC(=S)N(Cc1ccc(OC)cc1)C1CC(=O)N(c2ccc(OC)cc2)C1=O (stereo not given),0.8,3.9,-4.3,-36.3*,-2.2
